Hit rate of the full screen: of about 370,000 compounds, about 2,600 (0.7%) were called active. The sample holds actives, similar compounds and a random draw of the others, so the mix is not that of the screen.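 Rule for the calls: active = inhibition above a cutoff: mean of compounds within the control limits plus 3 SD of those (cut at about 17% in these data); inactive = the rest.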
target: Sialate O-acetylesterase (Homo sapiens) (UniProt Q9HAT2); experiment: human SIAE inhibitors, primary screen, biochemical, fluorescence polarization, FP-Rh probe, 1536-well HTS (AID 1053197); conditions: SIAE FP-Rh probe binding, at 9.66 µM, hits give high values;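 note: 0% = plate median of compound wells and 100% = probe without SIAE protein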
Sequence (Q9HAT2 whole entry, looked up): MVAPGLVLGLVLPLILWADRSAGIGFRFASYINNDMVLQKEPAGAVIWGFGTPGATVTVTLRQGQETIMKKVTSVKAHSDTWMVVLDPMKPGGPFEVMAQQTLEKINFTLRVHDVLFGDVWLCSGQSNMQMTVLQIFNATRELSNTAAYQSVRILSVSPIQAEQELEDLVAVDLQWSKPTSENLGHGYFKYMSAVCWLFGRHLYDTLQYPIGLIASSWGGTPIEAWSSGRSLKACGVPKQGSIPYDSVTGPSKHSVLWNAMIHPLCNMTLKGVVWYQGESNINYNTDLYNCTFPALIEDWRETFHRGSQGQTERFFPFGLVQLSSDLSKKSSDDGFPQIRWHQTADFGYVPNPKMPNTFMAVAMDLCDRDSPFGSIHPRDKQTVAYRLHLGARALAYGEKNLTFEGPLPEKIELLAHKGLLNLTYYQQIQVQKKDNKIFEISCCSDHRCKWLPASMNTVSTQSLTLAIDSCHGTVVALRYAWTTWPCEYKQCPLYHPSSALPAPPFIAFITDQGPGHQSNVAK

SMILES	inhibition
O=C(NC1CCC1)c1ccc(C#Cc2cccc(F)c2)c[n+]1[O-]	-0.65% (inactive)
COc1ccc(-c2cc(-c3nnc(SCC(=O)Nc4cccc5ccccc45)n3N)[nH]n2)cc1	1.67% (inactive)
CC(=O)Nc1cccc([N+](=O)[O-])c1	19.3% (active)
CCCCn1c(N)c(N(CCC(C)C)C(=O)c2ccc([N+](=O)[O-])o2)c(=O)[nH]c1=O	1.61% (inactive)
O=C(c1cccc(C(F)(F)F)c1)N1CC[C@H]2[C@H](CCCN2Cc2cc(F)cc(F)c2)C1	1.24% (inactive)
CCOC(=O)C1CSCCS(=O)(=O)N1Cc1ccc(Cl)cc1 (centres undefined)	-6.12% (inactive)
CCn1c(=O)n2n(c1=O)[C@@]1(C=C3CCCC[C@H]32)N=C(NC(=O)c2ccccc2)N(Cc2ccccc2)[C@H]1Cc1ccccc1	7.65% (inactive)
CCOC(=O)c1cccc(NC(=O)CN(C)S(=O)(=O)c2ccc(-c3cocn3)s2)c1	2.17% (inactive)
NC(=O)Cc1ccc2sc(-c3ccccc3)nc2c1	5.29% (inactive)
O=C(CSc1nnc(-c2ccccn2)n1-c1ccccc1)Nc1ccc2cn[nH]c2c1	1.79% (inactive)
CC(NCc1cccs1)C(=O)Nc1cc(Cl)cc(Cl)c1 (centres undefined)	8.74% (inactive)
CCOC(=O)c1nnn(-c2nonc2OC)c1-c1ccccc1	1.88% (inactive)
COc1ccc(C(=O)CSc2nnc(-c3cnccn3)n2-c2ccc(C)cc2)cc1	4.14% (inactive)
Cc1c(NS(=O)(=O)c2cccc(C(=O)Nc3ccc(SC(F)F)cc3)c2)c(=O)n(-c2ccccc2)n1C	-14% (inactive)
Clc1ccc(-n2c(COc3ccccc3)nnc2SCc2nc3ccccc3[nH]2)cc1	-2.83% (inactive)
CCCCCCN1CCS(=O)(=O)N(Cc2ccc(C(F)(F)F)cc2)C(C(=O)OC)C1 (centres undefined)	-2.85% (inactive)
CCOC(=O)c1ccccc1N1C(=O)C2Sc3[nH]c(=O)sc3C(/C=C/c3ccccc3)C2C1=O (centres undefined)	15.9% (inactive)
C[C@@H]1O[C@@H](OC[C@H]2O[C@@H](Oc3c(-c4ccc(O)cc4)oc4cc(O)cc(O)c4c3=O)[C@H](O)[C@@H](O)[C@@H]2O)[C@H](O)[C@H](O)[C@H]1O	19.5% (active)
Oc1ccc(CNc2ccccc2O)cc1	21.1% (active)
COc1ccccc1/C=C/C=N/NC(=O)CN1CCN(Cc2ccccc2)CC1	17.3% (active)
Oc1ccc(N=Cc2c(O)ccc3ccccc23)cc1	21% (active)

SMILES	inhibition
CC(=O)Nc1ccc(C(=O)CSc2nnc(Cc3ccccc3)o2)cc1	-1.29% (inactive)
Cc1ccc(OCC(=O)Nc2ccc(-c3nnc(-c4ccco4)o3)cc2)cc1	32.9% (active)
CN(C)S(=O)(=O)c1ccc(NC(=O)COC(=O)c2n[nH]c3ccccc23)cc1	-22.8% (inactive)
c1ccc(CNCc2ccc(CNCc3ccccc3)cc2)cc1	-0.12% (inactive)
Cc1cccc(C(=O)N2CCC(c3nc4ccccc4s3)CC2)c1	1.7% (inactive)
CC(C)N1CCCCC(NC(=O)c2ccc3ccccc3c2)C1=O (centres undefined)	-1.26% (inactive)
Cc1ccccc1CN1CCCCC(NC(=O)Nc2ccccc2F)C1=O (centres undefined)	1.41% (inactive)
COc1cccc(C(=O)Nc2cc3c(cc2Br)OCCCO3)c1	5.12% (inactive)
CCCCNC(=O)C[C@@H]1C(=O)N(CCc2ccc(Cl)cc2)C2=CCCC[C@]21C(=O)OCC	-0.15% (inactive)
COc1ccc(S[C@]2(C(=O)N(C)C)CC(=O)N(c3ccc(OC)cc3)[C@@H]2c2ccc(OC)cc2)cc1	-0.86% (inactive)
CCC(c1ccc(NC(=O)OC(C)(C)C)cc1)c1cc(OC)cc(OC)c1 (centres undefined)	-2.44% (inactive)
CCOC(=O)[C@@]12CCC3=C1N(CCC3)C(=O)[C@H](CC(=O)N1CCN(C(=O)c3ccco3)CC1)C2	8.17% (inactive)
COc1ccc(C2Nc3ccccc3C(=O)N2Cc2cccs2)cc1COc1c(C)cccc1C (centres undefined)	-4.49% (inactive)
COc1cccc(/C=N/Nc2cc(C)nc(-c3ccccc3O)n2)c1O	18.5% (active)
CCC(=O)OCCCN1C(=O)CCC12CCC(c1ccccc1)CC2 (centres undefined)	10.2% (inactive)
FC(F)(F)c1cccc(Cn2ccc3ccc(-c4ccc5ccn(Cc6ccccc6)c5c4)cc32)c1	-4.98% (inactive)
O=C(COc1ccc(Cl)cc1)NCCSc1ccccc1	0.9% (inactive)
Cc1ccc(C2Nc3cccc4cccc(c34)N2)cc1	29.6% (active)
COc1ccc2c(C(C)c3ccc(N)cc3)cn(C)c2c1 (centres undefined)	15.5% (inactive)
COc1ccc(CCNc2nc3ccc(C)cc3n3cnnc23)cc1OC	-5.53% (inactive)
COC(=O)[C@]12C[C@H](CC(=O)N3CCN(C(=O)C4CC4)CC3)C(=O)N(CCC3=CCCCC3)C1=C[C@H](C(C)C)O[C@@H]2C1CC1	0.92% (inactive)

SMILES	inhibition
O=C(c1ccccc1)c1ccc(-c2ccccc2C(=O)NC2CCCCN(Cc3ccc(Cl)cc3)C2=O)cc1 (centres undefined)	1.39% (inactive)
CNCC(O)c1ccc(O)c(O)c1 (centres undefined)	4.81% (inactive)
Cc1cc(NS(=O)(=O)c2ccc(NC(=O)CSc3nnc(-c4ccc(C(C)(C)C)cc4)n3Cc3ccco3)cc2)nc(C)n1	-2.29% (inactive)
CCOC(=O)C1=C(C)NC(SC)=NC1c1ccccc1 (centres undefined)	5.58% (inactive)
Cc1cc2ccccn2c1C(=O)c1cccc(F)c1	18.5% (active)
CCCCN1CCN(C(=O)c2ccc3c(c2)NC(=O)C(C)(C)O3)CC1	-0.65% (inactive)
Cc1ccnc(NS(=O)(=O)c2ccc(NC(=O)c3ccc(S(=O)(=O)N4CCOCC4)cc3)cc2)n1	21% (active)
Cc1ccc(-n2c(SCC(=O)Nc3cccc4ccccc34)nnc2-c2ccco2)cc1	-4.95% (inactive)
N#Cc1ccccc1OC[C@@H](O)CN1CCC(C(O)(c2ccccc2)c2ccccc2)CC1	3.53% (inactive)
COc1ccc2[nH]c(=S)cc(C)c2c1	23.9% (active)
C/C(N)=C(/C#N)C(=O)COC(=O)C1=NN(c2ccccc2)C(=O)CC1	0.03% (inactive)
COc1ccc(/C=N/NC(=O)c2ccncc2)cc1CN1CCCc2ccccc21	18.8% (active)
Cc1cc(=O)[nH]c(SCC(=O)Nc2ccc(F)cc2F)n1	-0.82% (inactive)
COc1ccc(/C=N/Nc2ncnc3sc4c(c23)CCCC4)cc1O	-1.15% (inactive)
CCC(C)[C@@H](C(=O)OC)N(CCc1cn(Cc2ccccc2)nn1)S(=O)(=O)c1ccccc1Br (some centres undefined)	-2.68% (inactive)
COc1ccc(N2CCN(CCNS(=O)(=O)c3ccc([N+](=O)[O-])cc3)CC2)cc1	1.89% (inactive)
CC(=O)Nc1ccc(NC(=O)C(NS(=O)(=O)c2ccc3c(c2)OCCO3)C(C)C)cc1 (centres undefined)	-4.61% (inactive)
CC(=O)O[C@@]1(C(C)=O)CCC2[C@H]3C=C(C)C4=CC(=O)CC[C@@]4(C)C3CC[C@]21C (some centres undefined)	4.07% (inactive)
Nc1[nH]c(/C=C2/CCCCC2n2[nH]c(=O)n(-c3ccccc3)c2=O)c(Cc2ccccc2)[n+]1Cc1ccccc1 (centres undefined)	10.8% (inactive)
Nn1c(SCC(=O)Nc2ccc(S(N)(=O)=O)cc2)nnc1-c1n[nH]c2c1CCC2	-5.56% (inactive)
CCSc1nc(O)c(C(c2cccc(OC)c2)c2c(O)nc(SCC)[nH]c2=O)c(=O)[nH]1	-2.73% (inactive)

SMILES	inhibition
CC(C)c1cc(C(=O)N/N=C/c2ccoc2)c(O)c(C(C)C)c1	-13.5% (inactive)
COc1ccc(-n2c(SCC(=O)Nc3ccc4c(c3)OCCO4)nnc2-c2ccc(Cl)cc2)cc1	2.64% (inactive)
CS(=O)(=O)N1CCN(C(=O)CSc2ccccc2)CC1	-3.36% (inactive)
Oc1ccccc1C1=NN(c2ccccc2)C(c2ccccc2)C1 (centres undefined)	20.5% (active)
CC(C)N1CCCCC(NC(=O)C(C)(C)C)C1=O (centres undefined)	-4.73% (inactive)
COc1ccc(-c2cc(C(=O)NC(Cc3c[nH]c4ccccc34)C(=O)O)c(C)o2)cc1OC (centres undefined)	17.2% (active)
CCn1c(SCC(C)=O)nc2sc3c(c2c1=O)CCCC3	0.4% (inactive)
C[C@@H]1CN([C@@H](C)CO)C(=O)c2cccc(NC(=O)Nc3cccc4ccccc34)c2O[C@H]1CN(C)S(=O)(=O)c1ccccc1F	-1.21% (inactive)
COc1ccccc1C(=O)NC1CCCCN(C(C)C)C1=O (centres undefined)	0.76% (inactive)
Cc1cc(C(=O)NN=C/C=C/c2ccco2)n[nH]1	3.3% (inactive)
CNC(=S)NNC(=O)c1ccc(N(C)C)cc1	10.3% (inactive)
O=[N+]([O-])c1ccccc1NCc1ccc(Cl)cc1	0.44% (inactive)
COc1cc(C(=O)Nn2c(CC(C)C)nc3ccccc3c2=O)cc(OC)c1OC	-1.34% (inactive)
CC(C)CNc1cccc2c1S(=O)(=O)N(Cc1cn(Cc3ccc(Cl)cc3)nn1)Cc1ccccc1O2	3.21% (inactive)
CCOC(=O)[C@]12CCCCC/C=C\1N(Cc1ccc(OC)cc1)C(=O)[C@H]2CC(=O)N1CCOCC1	-1.12% (inactive)
Cc1ccc(N2C(=O)C3N=NN(CC(=O)N4N=C(c5cccc6ccccc56)CC4c4ccccc4)C3C2=O)cc1 (centres undefined)	-11.7% (inactive)
COC(=O)C1=C(C(=O)OC)C2(OC1c1ccc(Br)cc1)C(=O)c1ccccc1C2=O (centres undefined)	14.3% (inactive)
Cc1ccccc1OCC(=O)NCC(=O)OCC(=O)c1ccc2ccccc2c1	-1.57% (inactive)
Oc1ccc(N=Cc2sc3ccccc3c2Cl)cc1	22.5% (active)
O=C(CC[C@H]1O[C@@H](n2ccc(=O)[nH]c2=O)[C@H](O)[C@@H]1O)N[C@H](Cc1ccccc1)C(=O)NCc1ccco1	1.02% (inactive)
COC[C@@H]1CCCN1c1ccc2c(c1)O[C@H](C)CCN(C1CC1)S2(=O)=O	-0.33% (inactive)
